Results on 8 compounds are retold here after PubChem BioAssay (Tox21).

The target in assay [1] is Peroxisome proliferator-activated receptor delta (Homo sapiens) (UniProt Q03181). The experiment in a line: qHTS assay to identify small molecule agonists of the peroxisome proliferator-activated receptor delta (PPARd) signaling pathway (AID 743212; calls by dose curve;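 note: HEK293H cells with PPARd UAS beta-lactamase reporter GeneBLAzer system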). The method, boiled down: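 Steps: seed PPARd-bla HEK293H cells; incubate 5 h, 37 C, 5% CO2; add compounds in DMSO; incubate, 37 C; add LiveBLAzer B/G FRET substrate; hold 2 h at room temperature; measure fluorescence.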
For orientation: Quantitative high-throughput screening tests each substance at several concentrations.

Assay [2] is described as follows: qHTS assay to identify small molecule antagonists of the peroxisome proliferator-activated receptor delta (PPARd) signaling pathway - cell viability counter screen (AID 743213). Note: nearly all actives have a fitted effect of over 50% in size. A digest of the protocol:
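In this counter screen, HEK293H cells carrying a UAS-beta-lactamase reporter are co-treated with test compounds and 300 nM L165041 (final) for 17 h at 37 C; cell viability is quantified by CellTiter-Glo luminescence.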

Assay [3] addresses Peroxisome proliferator-activated receptor delta (Homo sapiens) (UniProt Q03181). The assay is described as follows: qHTS assay to identify small molecule antagonists of the peroxisome proliferator-activated receptor delta (PPARd) signaling pathway (AID 743215; active = well fitted inhibition curve with a large enough effect in the signal ratio in the repeat runs, not every such curve was filed as active; the % refers to the signal ratio;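 note: cells stimulated with agonist L165041 at 300 nM final during compound exposure; series mostly up to about 62 µM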). A digest of the protocol:
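Screen format: qHTS, antagonist mode. HEK293H PPARd-bla cells received compound and 300 nM L165041 (final), 17 h, 37 C. Beta-lactamase detected via FRET substrate fluorescence, 2 h, room temperature.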

Assay [4] concerns the target Bile acid receptor (Homo sapiens) (UniProt Q96RI1). The assay is described as follows: qHTS assay to identify small molecule antagonists of the farnesoid-X-receptor (FXR) signaling pathway (AID 743217; active = well fitted inhibition curve with a large enough effect in the signal ratio in the repeat runs, not every such curve was filed as active; the % refers to the signal ratio). The method, boiled down:
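Quantitative HTS, beta-lactamase reporter format: FXR-UAS-bla HEK 293T cells co-treated 16 h at 37 °C with compounds and 50 uM final chenodeoxycholic acid, then read by B/G FRET fluorescence.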

A short description of assay [5]: qHTS assay to identify small molecule agonists of the farnesoid-X-receptor (FXR) signaling pathway - cell viability counter screen (AID 743218). Note: nearly all actives have a fitted effect of over 45% in size. The method, boiled down:
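Same-well cytotoxicity check on FXR-UAS-bla HEK 293T cells: 5 h attachment, 16 h compound at 37 C, CellTiter-Glo luminescence read at room temperature after 30 min.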

Assay [6] deals with Bile acid receptor (Homo sapiens) (UniProt Q96RI1). The experiment in a line: qHTS assay to identify small molecule agonists of the farnesoid-X-receptor (FXR) signaling pathway (AID 743220; active = well fitted activation curve with a large enough effect in the signal ratio in the repeat runs, not every such curve was filed as active; the % refers to the signal ratio). The method, boiled down: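 FXR-UAS-bla HEK 293T cells carrying a UAS-driven beta-lactamase reporter were plated for 5 h at 37C/5% CO2, then exposed to DMSO-dissolved Tox21 10K compounds for 16 h at 37C. A LiveBLAzer B/G FRET substrate was loaded for 2 h at room temperature before fluorescence reading.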

The nature of assay [7]: qHTS assay to identify small molecule antagonists of the farnesoid-X-receptor (FXR) signaling pathway - cell viability counter screen (AID 743221; active = well fitted cell-killing curve with a large enough effect in the repeat runs, not every such curve was filed as active; note: nearly all actives have a fitted effect of over 50% in size). The method, boiled down: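 Luminescence from CellTiter-Glo measures cytotoxicity in GeneBLAzer FXR-UAS-bla HEK 293T cells. Cells were exposed to compounds with 50 uM chenodeoxycholic acid (final) for 16 h at 37 C, in wells also used for the reporter readout.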

Assay [8] has as its target Vitamin D3 receptor (Homo sapiens) (UniProt P11473). The experiment in a line: qHTS assay to identify small molecule agonists of the vitamin D receptor (VDR) signaling pathway (AID 743222; calls by dose curve). The method, boiled down: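 Using LiveBLAzer B/G FRET detection, agonism was scored in VDR-bla cells exposed overnight (16 h, 37C) to DMSO-dissolved compounds; substrate incubation was 2 h at room temperature.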

For assay [9] the target is unchanged. The experiment in a line: qHTS assay to identify small molecule antagonists of the vitamin D receptor (VDR) signaling pathway (AID 743223; active = well fitted inhibition curve with a large enough effect in the signal ratio in the repeat runs, not every such curve was filed as active; the % refers to the signal ratio). The method, boiled down:
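Antagonist mode uses 1alpha,25-dihydroxyvitamin D3 at 3 nM final as stimulus. VDR-bla cells receive compounds in DMSO, incubate 16 h at 37C, then a beta-lactamase FRET substrate for 2 h at room temperature before fluorescence measurement.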

Assay [10] in a line: qHTS assay to identify small molecule agonists of the vitamin D receptor (VDR) signaling pathway - cell viability counter screen (AID 743224). Note: series mostly up to about 63 µM; nearly all actives have a fitted effect of over 50% in size. A digest of the protocol:
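Counter screen for cytotoxicity: VDR-bla cells at 2,000 cells/well, 16 h compound exposure, then CellTiter-Glo luminescence after the beta-lactamase measurement.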

Assay [11] is described as follows: qHTS assay to identify small molecule antagonists of the vitamin D receptor (VDR) signaling pathway - cell viability counter screen (AID 743225). Note: nearly all actives have a fitted effect of over 50% in size. A digest of the protocol: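 Read-out: CellTiter-Glo luminescence measured 30 min after reagent addition at room temperature. Cells were VDR-bla HEK 293T exposed 16 h at 37C, 5% CO2, to compound with 3 nM final calcitriol agonist.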

Assay [12] in a line: qHTS assay to identify small molecule agonists of the NFkB signaling pathway (AID 1159509; active = well fitted curve in the direction sought with a large enough effect in the signal ratio in the repeat runs, not every such curve was filed as active; the % refers to the signal ratio; note: series mostly up to about 61 µM). The method, boiled down: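 Readout: FRET fluorescence, 405 nm excitation, 460/530 nm emission; beta-lactamase expression disrupts FRET. Cells: ME-180 stably carrying NF-kB-driven bla reporter. Compound exposure 5 hr, 37 C, 5% CO2.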
Assay [13] can be described thus: qHTS assay to identify small molecule agonists of the NFkB signaling pathway - cell viability counter screen (AID 1159515; calls by dose curve; note: series mostly up to about 61 µM; nearly all actives have a fitted effect of over 55% in size). The method, boiled down: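 Counter screen run alongside the NFkB-bla agonist assay: ME-180 reporter cells exposed to compounds for 5 hr, then lysed with CellTiter-Glo in the same wells. Luminescence, read after 30 min, reflects viable cells.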

Assay [14] can be described thus: qHTS assay to identify small molecule agonists of the endoplasmic reticulum stress response signaling pathway (AID 1159516; active = well fitted activation curve with a large enough effect in the signal ratio in the repeat runs, not every such curve was filed as active; the % refers to the signal ratio). The method, boiled down: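 For this screen, HeLa cells stably carrying beta-lactamase under the ER stress response element received test compounds, positive controls or DMSO for 5 hr at 37 C; B/G FRET substrate was then added and dual-wavelength emission recorded.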

Assay [15] can be described thus: qHTS assay to identify small molecule agonists of the endoplasmic reticulum stress response signaling pathway - cell viability counter screen (AID 1159517; calls by dose curve; note: nearly all actives have a fitted effect of over 50% in size; note: potency is the fitted concentration of half-maximal effect). A digest of the protocol:
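After overnight attachment, ESRE-bla HeLa cells were treated with Tox21 library compounds for 5 hr. CellTiter-Glo luminescence, read 30 min post-addition at room temperature, reported viability.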

Assay [16] can be described thus: qHTS assay to identify small molecule antagonists of the retinoid-related orphan receptor gamma (ROR-gamma) signaling pathway - cell viability counter screen (AID 1159520). Note: nearly all actives have a fitted effect of over 50% in size. A digest of the protocol:
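Cytotoxicity was read from cellular ATP (CellTiter-Glo luminescence) after 16 hr at 37 C with 1 uM doxycycline induction. The inducer was added 2 hr after compound transfer to Tet-on ROR gamma CHO cells.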

In assay [17] the target is Nuclear receptor ROR-gamma (Homo sapiens) (UniProt P51449). The assay is described as follows: qHTS assay to identify small molecule antagonists of the retinoid-related orphan receptor gamma (ROR-gamma) signaling pathway (AID 1159521). The method, boiled down:
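CHO Tet-on RORγ, RORE-luc reporter. Cpd 2 h pre-incubation, then dox hyclate 1 uM final, 16 h, 37 C/5% CO2. ONE-Glo luminescence; decrease = antagonist.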

Assay [18] can be described thus: qHTS assay to identify small molecule agonists of the AP-1 signaling pathway - cell viability counter screen (AID 1159525; calls by dose curve; note: nearly all actives have a fitted effect of over 55% in size). The method, boiled down: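 Intracellular ATP by Cell Titer Glo luminescence (30 min, RT) in the same ME-180 AP-1-bla wells after the 5 h compound exposure at 37 °C. Normalised to tetra n-octyl ammonium bromide and DMSO controls.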
Assay [19] is described as follows: qHTS assay to identify small molecule agonists of the AP-1 signaling pathway (AID 1159526; calls by dose curve).
Assay [20] can be described thus: qHTS assay to identify small molecule agonists of the peroxisome proliferator-activated receptor delta (PPARd) signaling pathway - cell viability counter screen (AID 743211). Note: nearly all actives have a fitted effect of over 55% in size. A digest of the protocol: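 HEK293H PPARd-bla, 3000 cells/well; 5 h preincubation 37C/5% CO2; cpd in DMSO, 17 h 37C; B/G FRET substrate 2 h RT; CellTiter-Glo 30 min RT, luminescence.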

Results filed as inconclusive are left out. A number with no mark means an inactive call. Calls of active or inactive are those of the source. Unless noted, calls come from the whole dose curve; as a rule, active = well fitted curve in the direction sought with a large enough effect in the repeat runs; inconclusive = weak or mixed curves; inactive = no such curve, though single readings can be large; an effect the other way counts as inactive or inconclusive.

Peroxisome proliferator-activated receptor delta (Homo sapiens), sequence (Q03181 whole entry, looked up): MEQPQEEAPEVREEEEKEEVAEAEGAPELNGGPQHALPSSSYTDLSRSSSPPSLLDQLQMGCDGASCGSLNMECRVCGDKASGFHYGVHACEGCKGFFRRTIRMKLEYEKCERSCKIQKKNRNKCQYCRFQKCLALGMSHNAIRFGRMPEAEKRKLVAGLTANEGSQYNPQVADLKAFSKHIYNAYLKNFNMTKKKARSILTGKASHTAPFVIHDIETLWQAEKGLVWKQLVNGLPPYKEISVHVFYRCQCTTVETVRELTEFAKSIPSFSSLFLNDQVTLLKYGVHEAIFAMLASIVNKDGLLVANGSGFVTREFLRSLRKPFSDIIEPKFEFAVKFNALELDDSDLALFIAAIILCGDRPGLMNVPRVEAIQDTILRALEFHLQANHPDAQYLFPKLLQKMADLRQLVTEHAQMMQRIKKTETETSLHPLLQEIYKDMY
Vitamin D3 receptor (Homo sapiens), sequence (P11473 whole entry, looked up): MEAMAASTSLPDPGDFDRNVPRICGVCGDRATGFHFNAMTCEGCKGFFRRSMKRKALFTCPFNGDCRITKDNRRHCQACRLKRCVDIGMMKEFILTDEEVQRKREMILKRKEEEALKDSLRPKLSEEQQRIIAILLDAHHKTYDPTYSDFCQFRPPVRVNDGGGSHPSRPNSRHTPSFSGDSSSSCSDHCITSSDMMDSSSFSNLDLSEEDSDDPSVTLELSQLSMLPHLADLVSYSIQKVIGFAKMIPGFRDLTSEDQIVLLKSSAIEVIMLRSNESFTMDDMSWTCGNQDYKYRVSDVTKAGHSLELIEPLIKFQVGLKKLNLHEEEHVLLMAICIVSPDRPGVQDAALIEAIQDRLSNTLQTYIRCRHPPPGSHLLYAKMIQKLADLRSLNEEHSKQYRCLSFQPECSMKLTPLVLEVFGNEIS
Bile acid receptor (Homo sapiens), sequence (Q96RI1 whole entry, looked up): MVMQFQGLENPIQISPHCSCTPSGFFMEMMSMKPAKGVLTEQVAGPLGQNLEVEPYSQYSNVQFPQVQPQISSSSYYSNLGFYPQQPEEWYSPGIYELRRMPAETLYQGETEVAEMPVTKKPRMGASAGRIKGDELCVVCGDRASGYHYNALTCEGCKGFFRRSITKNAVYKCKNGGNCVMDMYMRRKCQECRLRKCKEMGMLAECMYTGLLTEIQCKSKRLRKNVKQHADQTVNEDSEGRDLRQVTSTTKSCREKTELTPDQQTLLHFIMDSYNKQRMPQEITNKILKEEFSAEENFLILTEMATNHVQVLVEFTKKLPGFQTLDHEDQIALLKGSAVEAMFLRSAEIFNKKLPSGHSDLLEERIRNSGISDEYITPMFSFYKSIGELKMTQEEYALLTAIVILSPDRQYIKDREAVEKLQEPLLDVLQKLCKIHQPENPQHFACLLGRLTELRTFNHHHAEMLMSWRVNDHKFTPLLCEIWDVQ

As for `Nc1ccc(S(=O)(=O)Nc2ccc(Cl)nn2)cc1`, the result in assay [1], in [2], in [3], in assay [7], in assay [8] and in [9] was inactive. The compound was classed as inactive in [11], in assay [12], in assay [13], in assay [14], in [16] and in [17]. The result in assay [18] and in assay [19] was inactive. The Potency result in [4], in [5], in assay [6], in assay [10] and in [15] was “inactive” in each case.
For the compound `On1nnc2ccccc21`, the call in assay [20], in assay [8], in assay [9], in assay [11], in assay [12] and in assay [13] was inactive. In addition, the compound was classed as inactive in [14], in assay [16], in [17], in assay [18] and in assay [19]. Moreover, the Potency result in assay [10] and in [15] was “inactive” throughout.
For `C=CC(OCC)OCC`, the outcome in [20], in assay [1], in assay [2], in assay [3], in assay [7] and in assay [8] was inactive. The compound was called inactive in assay [9], in [11], in assay [12], in assay [13], in assay [14] and in [16]. Besides, the compound was classed as inactive in assay [17] and in [19]. Moreover, the Potency entry in assay [5] and in assay [15] was “inactive” each time.
Regarding `CC(C)N(c1ccccc1)C(C)C`, the compound was called inactive in [20], in assay [1], in [2], in [3], in assay [7] and in [8]. In addition, the compound was called inactive in [11], in assay [12], in [13], in assay [14], in assay [16] and in assay [17]. Besides, the compound was called inactive in assay [19]. Besides, the Potency result in assay [5], in assay [10] and in assay [15] was “inactive” in each case.
`COc1ccc(C2CNC(=O)C2)cc1OC1CCCC1` (centres undefined): the compound was called inactive in assay [20], in assay [1], in assay [2], in [3], in [7] and in assay [8]. Besides, the compound was classed as inactive in assay [9], in assay [11], in assay [12], in [13], in assay [14] and in [16]. Besides, the call in [17] and in [19] was inactive. The Potency entry in assay [5], in assay [10] and in assay [15] was “inactive” in each case.
As to `CC(C)(C)c1n[nH]c(=S)n(N)c1=O`, the compound was called inactive in assay [20], in assay [2], in assay [7], in assay [8], in assay [11] and in assay [12]. The compound was classed as inactive in assay [13], in [14], in assay [16], in assay [17], in assay [18] and in assay [19]. In addition, the Potency entry in assay [5] and in assay [15] was “inactive” in each case.
`Cc1cc(Cl)c(C)cc1Cl`: the call in assay [20], in assay [7], in assay [8], in assay [11], in assay [12] and in [13] was inactive. For the same compound, the call in assay [14], in assay [16], in assay [17], in assay [18] and in assay [19] was inactive. Also, the Potency entry in assay [5] and in assay [10] was “inactive” each time. The Potency in assay [15] is 54.9 µM (active).
Consider `O=C(Nc1ccc(Cl)c(Cl)c1)C1CC1`, for which the compound was called inactive in assay [20], in assay [1], in assay [2], in [3], in assay [7] and in [9]. In addition, the compound was classed as inactive in assay [12], in assay [13], in assay [14], in [16], in assay [17] and in [19]. In addition, the Potency entry in [5], in assay [10] and in assay [15] was “inactive” each time.
